In the library only some 6.6% were active in any assay of this set; here they are far more common.
RGS4 inh: human RGS4 inhibition | P49798 | Transcreener GDP fluorescence polarization, RGS4-accelerated GTP hydrolysis | Potency, µM (top dose mostly 114 µM), for inactives: top-dose activity change, negative = inhibition, usual class: inhibitors | actives 0.039% (n = 390,000) | AID 504845; further: on the % scale 0 is the no-effect control and ±100 the full control effect; nearly all actives have a fitted effect of over 75% in size
Target sequence (P49798 whole entry, looked up): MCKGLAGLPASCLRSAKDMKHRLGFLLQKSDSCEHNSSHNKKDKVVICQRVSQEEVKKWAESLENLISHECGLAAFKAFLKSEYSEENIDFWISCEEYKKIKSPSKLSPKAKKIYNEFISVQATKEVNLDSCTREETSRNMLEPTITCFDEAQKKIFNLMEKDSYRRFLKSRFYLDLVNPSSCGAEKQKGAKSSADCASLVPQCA
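MLSMR compounds (23 nl, pin-transferred) preincubated 10 min at room temperature with a 500nM (2x) first reagent, then RGS4 at 900nM (2x) plus Transcreener GDP mix added; fluorescence polarization (620/688 nm) read before and after 90 min at 30 °C.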
SW480 rereplic: induces DNA re-replication in SW480 colon adenocarcinoma cells; actives 1.8% (n = 340,000); Potency, µM (highest dose often 46.1 µM), for inactives: top-dose re-replication activation, usual class: activators; SW480 DNA re-replication, Hoechst DNA content imaging, 48 h; AID 624297; further: % of control where 0% means no effect; nearly all actives have a fitted effect of over 55% in size
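Hoechst fluorescence of nuclei (405 nm excitation, 500-530 nm emission) measured by plate-scanning imager after 48 hr compound exposure at 37 C; re-replication scored as increased number of nuclei with elevated intensity.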
KB-V1 MDR tox: KB-V1 MDR subline cytotoxicity; Potency, µM (highest dose often 46.1 µM), hits mostly cytotoxic; actives 3.4% (n = 400,000); AID 1347076; KB-V1 MDR cells viability, CellTiter-Glo, 72 h; further: on the % scale 0 is the no-effect control and ±100 the full control effect; nearly all actives have a fitted effect of over 60% in size
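Drug-selected KB-V1 cells, grown in DMEM lacking phenol red with 10% FBS, receive compound titrations; after three days at 37 degrees C, surviving cell ATP is quantified by CellTiter-Glo luminescence and responses normalized and curve-fitted.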
MCF10A rereplic: inducers of DNA re-replication in MCF 10A breast cells; MCF 10A DNA re-replication, Hoechst nuclear intensity, 48 h; Potency, µM (highest dose often 46.1 µM), for inactives: top-dose activity, positive = re-replication, most hits filed as activators; actives 2.9% (n = 350,000); AID 624296; further: % of control where 0% means no effect; nearly all actives have a fitted effect of over 50% in size
TSG101-PTAP inh: blocks PTAP/TSG101 interaction to inhibit HIV-1 budding. Q99816. Fluorescence polarization, FITC-PTAP peptide / Tsg101 binding. Potency, µM (titrated, usually from 115 µM), for inactives: at the highest dose activity change, negative = inhibition, usual class: inhibitors. 340,000 tested, under 10 active. AID 493005; active means well fitted inhibition curve with a large enough effect in the main read-out, with a control signal flat, not every such curve was filed as active; inconclusive means small, poorly fitted or top-dose-only effect, or effect the other way, or a change in a side signal; inactive means no such curve, though single readings can be large or run the other way; further: % of control where 0% means no effect
Target sequence (Q99816 whole entry, looked up): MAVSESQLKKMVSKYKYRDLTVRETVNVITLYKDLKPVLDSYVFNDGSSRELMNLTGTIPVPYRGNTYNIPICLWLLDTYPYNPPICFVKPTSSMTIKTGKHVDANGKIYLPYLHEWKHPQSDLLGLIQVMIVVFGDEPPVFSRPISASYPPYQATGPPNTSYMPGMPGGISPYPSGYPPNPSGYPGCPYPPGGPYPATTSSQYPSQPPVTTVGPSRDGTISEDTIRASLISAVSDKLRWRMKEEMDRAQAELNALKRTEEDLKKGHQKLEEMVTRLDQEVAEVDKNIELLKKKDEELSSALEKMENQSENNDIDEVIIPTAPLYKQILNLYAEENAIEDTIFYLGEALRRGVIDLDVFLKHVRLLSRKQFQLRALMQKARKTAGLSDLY
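Fluorescence anisotropy tracks displacement of a FITC-tagged PTAP peptide (50 nM) from the Tsg101 binding domain (10 uM), following a 20 min room-temperature incubation at pH 7.5.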
KB-3-1 cytotox: kills parental KB-3-1 adenocarcinoma cells | KB-3-1 viability, CellTiter-Glo ATP luminescence, 72 h | actives 1.4% (n = 400,000) | Potency, µM (titrated, usually from 46.1 µM), hits mostly cytotoxic; further: on the % scale 0 is the no-effect control and ±100 the full control effect; nearly all actives have a fitted effect of over 60% in size
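KB-3-1 cells, DMEM (no phenol red) + 10% FBS; compound by pin transfer, 72 h, 37 °C. Readout: CellTiter-Glo luminescence after 10 min. Data normalized, curve-fitted.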
* marks the source's active call; other numbers are inactive results; i = inactive; ? = inconclusive; · = not tested or not shown; ! = not confirmed by another sample; [ ] = another dose, or the depositor's remark. Unless noted, the call rests on the fitted dose curve; in most records, active means well fitted curve in the direction sought with a large enough effect; inconclusive means small, poorly fitted or top-dose-only effect, or another doubt; inactive means no such curve, though single readings can be large; an effect the other way counts as inactive or inconclusive. Potency means the concentration at half of the fitted maximal effect.

SMILES	RGS4 inh	SW480 rereplic	KB-V1 MDR tox	MCF10A rereplic	TSG101-PTAP inh	KB-3-1 cytotox
O=c1n(Cc2ccc([N+](=O)[O-])cc2)c2ccccc2c2nc(-c3ccccc3)nn12	-5.3%	·	·	·	·	·
CC1(C)Cc2c(sc(NC(=O)COc3ccc(Cl)cc3)c2C#N)C(C)(C)N1	-25.9%	?	i	?	1.5%	i
CCN(CC)S(=O)(=O)c1ccc(N2CCOCC2)c(NC(=O)c2ccccc2)c1	-25.5%	-3.1%	?	0.7%	-3.2%	i
Clc1ccc(C(c2nnnn2C2CCCC2)N2CCSCC2)cc1 (stereo not given)	-4.9%	-3.3%	i	20.6µM*	-6.3%	i
Nc1ncnc2c1nc(Sc1ccc(Cl)cc1)n2[C@H]1OC2COP(=O)(O)O[C@@H]2C1O (stereo not given in full)	-1.1%[56.9 µM]	·	·	·	·	·
CCC(C)(C)NC(=O)C(c1ccc(C)cc1)N(Cc1cccs1)C(=O)c1ccc2c(c1)OCCO2 (stereo not given)	4.0%	-0.6%	18.4µM*	-2.6%	-4.5%	i
Cc1ccc2nc(-c3ccccn3)[nH]c2c1	4.5%	-0.3%	18.4µM*	-14.9%	-5.3%	?
COc1cc(Cl)c(C)cc1NC(=O)CN1CCN(C(=O)C2CC2)CC1	5.7%	?	20.6µM*	-12.7%	-2.0%	i
CCC1CCc2c(sc(NC(=O)C3c4ccccc4Oc4ccccc43)c2C(=O)OC)C1 (stereo not given)	-2.9%	·	i	·	·	i
COc1ccc(OC)c(C(=O)CSc2nnc(C3CC3)n2C2CC2)c1	·	·	i	·	·	16.4µM*
O=C(Cc1ccc2ccccc2c1)Nc1nnc(-c2ccncc2)s1	·	·	i	·	·	i
COc1ccc(C=O)cc1COc1ccccc1F	-8.9%	?	?	13.6%	-0.6%	i
CC(C)C(NC(=O)c1ccccc1)C(=O)NC1=NCCS1 (stereo not given)	-25.0%	7.8%	i	?	-8.2%	i
O=C(c1cccnc1)N1CCN(Cc2ccc3ccccc3c2)CC1	-2.8%	0.1%	?	18.4µM*	-2.3%	?
CC1CC(C)CN(C(=O)/C(=C\c2ccccc2)c2ccccc2)C1 (stereo not given)	34.4%	-23.0%	8.2µM*	20.6µM*	-0.6%	?
CN(c1ccccc1)S(=O)(=O)c1ccc(C(=O)Nc2ncccc2O)cc1	9.8%	-111.8%	?	4.5%	-1.9%	i
Nc1ncc(-c2ccccc2)c(-c2ccc(OCc3ccccc3)cc2O)n1	-3.4%	?	i	20.6µM*	-0.5%	?
COc1ccc(NC(=O)c2ccc(Cl)c(S(=O)(=O)N3CC(C)OC(C)C3)c2)cn1 (stereo not given)	5.1%	-2.1%	i	-9.5%	-12.9%	?
CCOc1ccc(NC(=O)CC2C(=O)N(c3ccccc3)C(=O)N2CCc2cccs2)cc1 (stereo not given)	16.8%	?	5.8µM*!	-1.2%	-1.7%	i
N#CC1=C(N)N2C(=C(C#N)C1c1cccc(Br)c1)Nc1ccccc12 (stereo not given)	-9.9%	14.6µM*	5.8µM*	20.6µM*	-0.7%	?
CCN(CC)S(=O)(=O)c1cccc(NC(=O)CNc2cccc(S(=O)(=O)N3CCOCC3)c2)c1	-4.3%	5.6%	20.6µM*	15.1%	-1.8%	1.3µM*
O=C(NCc1ccc(F)cc1)c1ccc(CS(=O)Cc2ccc(Cl)cc2)o1 (stereo not given)	15.0%	·	·	·	·	·
C=CCn1c(SCc2ccccc2C#N)nnc1-c1cc(Br)ccc1O	-20.3%	11.3%	3.66µM*	?	-5.2%	?
CCc1ccc(N/C(SCc2ccccc2C)=C(/C#N)C(=O)NCc2ccco2)cc1	6.1%	3.66µM*	i	-38.1%[0.0737 µM]	-6.8%	?
O=C(c1ccc([N+](=O)[O-])s1)N1CCCc2ccccc21	1.0%	6.51µM*	?	13.5%	-10.0%	i
SMILES	RGS4 inh	SW480 rereplic	KB-V1 MDR tox	MCF10A rereplic	TSG101-PTAP inh	KB-3-1 cytotox
O=C(Nc1nc2cc3c(cc2s1)OCO3)c1ccco1	0.5%	?	i	?	-0.1%	i
CC[n+]1c(/C=C(\C)OC)sc2ccccc21	-46.8%	-2.6%	i	-4.4%	-3.1%	i
O=C(NCc1ccccc1)c1cccc(COc2ccccc2Cl)c1	2.5%	0.9%	?	?	-7.1%	i
O=C(Nc1ccccc1N1CCOCC1)c1cc2ccccc2o1	-3.2%	-10.3%	?	-4.6%	-0.3%	i
O=C(N/N=C/c1ccccn1)c1cccc([N+](=O)[O-])c1	-14.5%	?	i	15.6%	1.1%	i
COc1ccc(-n2c(-c3ccc(Br)cc3)nc(=S)c3c2CCCC3)cc1	-24.9%	-1.7%	?	-8.9%	-1.5%	?
CC(C)C[C@H](NC(=O)c1[nH]cnc1C(=O)Nc1ccc(Cl)cc1)C(=O)OC(C)(C)C	14.8%	?	?	2.4%	-4.3%	?
CC(=O)Nc1ccc(S(=O)(=O)NC2(C(F)(F)F)NC(=O)N(CCc3ccc(F)cc3)C2=O)cc1 (stereo not given)	-19.5%	·	i	·	·	i
CCOn1c(=O)c(-c2cc3ccccc3o2)[n+]([O-])c2ccccc21	-5.6%[11.4 µM]	-40.3%	i	2.4%[9.22 µM]	-2.6%	i
CN(C)C(=O)/N=N/C(=O)N(C)C	2.99µM*	·	·	·	·	·
CCOC(=O)C1CCN(C(=O)c2ccc(Cl)c(S(=O)(=O)N3CCOCC3)c2)CC1	-4.8%	?	i	13µM*	-7.4%	i
c1ccc(CNc2c3c(nc4ncnn24)CCCC3)nc1	-8.3%[11.4 µM]	0.1%[9.22 µM]	i	?	-1.9%	i
O=C(CCc1ccccc1)Nc1ccc(F)c([N+](=O)[O-])c1	-24.6%	-25.7%	i	-8.0%	-4.0%	i
CCCCCCSc1ccc(-c2nc3ccc(C)cn3c2NCc2ccccc2)cc1	-5.3%	-2.1%[9.22 µM]	?	?	1.9%	?
Clc1ccc(N=c2ssnc2Cl)cc1	?	?	20.6µM*	?	0.6%	20.6µM*
CC1(C)Cc2c(sc3nc(-c4ccccc4)n(N)c(=O)c23)CO1	4.0%[11.4 µM]	-5.1%	i	?	-1.9%	i
Cc1cc(NC(=O)CCCn2nc([N+](=O)[O-])cc2C)no1	-2.8%	0.1%	i	-0.2%	-0.4%	i
Cc1cc(C)c(Cn2c(=O)n(CCCC(=O)NCc3ccc4c(c3)OCO4)c(=O)c3sccc32)c(C)c1	22.3%	·	·	·	·	·
COc1ccc(CNC(=O)c2cc(-c3ccc(C)c(C)c3)n[nH]2)cc1	-18.4%	·	i	·	·	i
Fc1ccc2cc(-c3ccccc3F)ncc2c1	16.5%	13.4%	i	-4.3%	-0.8%	i
COc1ccc(CC(=O)NCC(c2ccc(OC)cc2)N(C)C)cc1 (stereo not given)	12.0%	?	i	3.26µM*	-2.4%	i
COc1cc(C(=O)NCCc2sc(-c3cccc(F)c3)nc2C)cc(OC)c1OC	-16.4%	·	i	·	·	i
COc1ccc(C(=O)CSc2nnc(NC(=O)C3CC(=O)N(c4ccccc4)C3)s2)cc1 (stereo not given)	-38.8%	2.91µM*	i	5.6%	-5.2%	i
O=C(CN1C(=O)C2(SCC(=O)N2c2ccc(F)c(F)c2)c2ccccc21)NCCc1ccccc1 (stereo not given)	-11.4%	·	?	·	·	i

Screening data: PubChem BioAssay, National Center for Advancing Translational Sciences (NCATS)
